The values below come from ChEMBL document CHEMBL4513216, “Probing the Open Global Health Chemical Diversity Library for Multistage-Active Starting Points for Next-Generation Antimalarials” (ACS Infect Dis, 2020).

Out of some 69,000 compounds screened, about 8,600 (12%) showed an effect of 50% or more. What follows is part of a selection rich in strong results, with near analogues and random picks from the rest.

This assay has as its system Plasmodium berghei. The assay can be described thus: Screen against P. berghei liver stage (PbLuc), transformed with Luciferase, at 10uM. The note with it: tested at 10 uM. The assay is classed as functional, HepG2.
Turning to `O=C(Nc1cccnc1)C1CN(C(=O)c2ccc3c(c2)OCO3)C1`, the INHIBITION worked out at 34.6%. The same measure for `Cc1cnc(CN(Cc2ccc(C#N)cc2F)C2CCN(C)C2)o1` (stereo unspecified): -40.7%; for `CO[C@H]1CO[C@@]2(CCCN(S(=O)(=O)c3ccccc3)C2)C1`: 42.7%; for `CNc1cc(C2CCCN(S(=O)(=O)c3cn[nH]c3)C2)ccn1` (stereo unspecified): 28%. The same measure for `CCc1noc(C2CCCCN2C(=O)c2cccnc2)n1` (stereo unspecified): -8.9%; for `CC(C)C[C@@H](C(N)=O)n1cc(-c2cncnc2)nn1`: 12.8%; for `COc1cc(OC)c2nc(NCCN3CCNC3=O)cc(C)c2c1`: 7.92%. As for `CCCc1nc(CN(CC)C(=O)c2ccc3[nH]cnc3c2)no1`, the INHIBITION was determined as 30.1%.

As for `Cc1cc(OCC(=O)N2CCCC2c2noc(C)n2)no1` (stereo unspecified), the INHIBITION came to 2.97%. For `Cc1cc(C)nc(N2CCC(c3nnc(CN(C)C)n3C3CC3)CC2)n1`, the INHIBITION is -46.8%. The value for `Cn1cnc(S(=O)(=O)N2C[C@H]3CN(Cc4ccccn4)C[C@H]3C2)c1` was 76.4%. The value for `Cc1cc2c(N3CCC(N(C)CCc4cnn(C)c4)CC3)ncnc2s1` was 51.2%. For `O=C1CC2(CCN(Cc3ccc(Cl)s3)C2)C(=O)N1` (stereo unspecified), the INHIBITION was determined as 61.6%. The same measure for `COC(=O)CC1CCCCN1CC(=O)NCCc1ccc(F)cc1` (stereo unspecified): 38.5%; for `COc1ccc(OC)c(CNCc2ccnc(N3CCCCC3)c2)c1`: 10.6%; for `COCCNc1nnc(-c2cnc(C)cn2)s1`: -54.1%. The same measure for `Cc1ccccc1OC1CCN(C(=O)c2c[nH]c(=O)[nH]c2=O)CC1`: 60.4%; for `Cc1nc(C2CCCN(C(=O)CCn3ccccc3=O)C2)no1` (stereo unspecified): 29.7%. With `Cc1nn(C)c(C)c1-c1ccnc(N2CCCN(CC(C)C)CC2)n1`, the INHIBITION is recorded as 24.3%.

Take `c1cnc(CC2COCCN(C3CCCCC3)C2)cn1` (stereo unspecified): the INHIBITION is given as 14%. The value for `COc1ccc(C(C(=O)O)N2CCN(C3CCCC3)CC2)cc1C` (stereo unspecified) was 43%; that for `CCOCc1ncn2c1CN(C(=O)Nc1ccc(CC)cc1)CC2` was -9.26%.

`CCS(=O)(=O)N1CCC2(CC1)CC(COC)N(c1ncccn1)C2` (stereo unspecified): the INHIBITION turned out to be 65.6%. The same measure for `c1cncc(-c2nnn3c2COCC(CNCC2CCOCC2)C3)c1` (stereo unspecified): 41.6%. Turning to `Cc1nccn1C1CCCN(C(=O)c2ccc3cc[nH]c3c2)C1` (stereo unspecified), the INHIBITION turned out to be 4.52%. The same measure for `O=C(NCCn1ccnc1)N1CCCC1c1cccs1` (stereo unspecified): 7.333%. The same measure for `COc1c(C)cc(CNCc2ccnc(N3CCOCC3)c2)cc1C`: 28.8%; for `Cc1nc(NS(=O)(=O)c2cccc(F)c2C)no1`: 74.5%; for `Cc1oncc1C(=O)N1CC[C@H]2[C@@H]1CCC(=O)N2c1cccnc1`: 18.3%. In the case of `CCCn1cc(NC(=O)c2ccc(N(C)CC)cc2)ccc1=O`, the INHIBITION is given as 46.6%. The value for `Cc1nc(C(=O)N2CCCN(Cc3cnn(C)c3)CC2)ccc1C#N` was 15.1%; that for `O=C(CCN1CCCCO1)NCc1cn2c(n1)SCC2` was 78.4%; that for `COCc1ccccc1C(=O)NS(=O)(=O)c1ccc2c(c1)CCC(=O)N2` was 25.5%. Consider `COCC(=O)N1CCCC1(C)c1nc(C)cc(O)n1` (stereo unspecified), for which the INHIBITION is reported as -33.4%. The same measure for `CCC(CNC(=O)c1ccco1)N1CCc2ccccc2C1` (stereo unspecified): 51.4%; for `CCNc1ncc(C(=O)NCc2csc(-c3ncccn3)n2)cn1`: 62.2%; for `O=c1[nH]c2ccccc2cc1CNCCCN1CCOCC1`: 36.4%. The same measure for `Cc1nnc([C@@H]2CC[C@@H]3[C@@H](CCN3CC3CCOCC3)O2)o1`: -13.7%.

Turning to `CCOC[C@@H]1CCC[C@@]12CN(Cc1cccnc1)CCO2`, the INHIBITION was 48.6%.

`CC(C)N(C)Cc1cnc2n1CCN(C(=O)Cc1ccsc1)C2`: the INHIBITION is -13%. Consider `CN(C)c1nccc(C2CCCN2S(=O)(=O)c2cn(C)cn2)n1` (stereo unspecified), for which the INHIBITION is recorded as 12.3%. Consider `CCN1CCn2c(C)cnc2C12CCN(C(=O)C(C)C)CC2`, for which the INHIBITION is listed as -40.5%. The value for `COCC1CN(Cc2ccc(F)cc2)Cc2nnn(CC3CC3)c21` (stereo unspecified) was -9.54%. The value for `c1cc(CNCC2OCCc3cn(CC4CC4)nc32)cs1` (stereo unspecified) was 20.9%; that for `CS(=O)(=O)NCc1cc(=O)n2c(n1)CN(CC1CC1)CCC2` was 37.6%; that for `Cc1ccc(C2COCCN2C(=O)c2ccsc2)o1` (stereo unspecified) was 3.77%. The value for `O=C(NCCc1nc(C2CC2)no1)[C@H]1CNC[C@H](C(=O)N2CCCC2)C1` was -31.3%; that for `CCc1noc(C)c1C(=O)N1CCCC1Cn1cccn1` (stereo unspecified) was 45.7%.

As to `CC1c2ncc(Cn3cccn3)n2CCN1Cc1ccccn1` (stereo unspecified), the INHIBITION stood at 58.4%. The same measure for `CN(C)CCN(C)S(=O)(=O)CC1CCOCC1`: 30.2%.

As for `COc1ccc2oc(-c3cn(C)nc3C)c(O)c(=O)c2c1`, the INHIBITION was 8.49%. The value for `Cc1cccc(S(=O)(=O)N2CCC3(CC2)CC(N(C)C)CO3)c1` (stereo unspecified) was 72%; that for `CN1CCOCC12CCN(Cc1nccs1)CC2` was 0.804%. The same measure for `Cc1ncc2c(n1)CN(c1ncnc3[nH]ccc13)CC2`: 17.8%; for `CC(C)(C)n1ncc2c(=O)n(CC(=O)NCc3ccco3)cnc21`: -28.5%. Turning to `Cn1ccnc1S(=O)(=O)C(C(=O)N1CCCCC1)c1ccccc1` (stereo unspecified), the INHIBITION is on record as 28.1%.

As for `COc1ccc(C(=O)C2CCCN(c3nccc(N)n3)C2)c(C)c1` (stereo unspecified), the INHIBITION is reported as 51.2%. The same measure for `Cc1cc2[nH]c(=O)c(=O)[nH]c2cc1S(=O)(=O)NC1CCCCC1`: -27.7%; for `Cc1[nH]c2ccc(Cl)cc2c1CCNc1ncnc2c1CCNC2`: 92.5%; for `CN(C)CCN1CCC2(CCCN(Cc3cccn3C)C2)C1=O` (stereo unspecified): 33.1%. The value for `O=C(Nc1ccc(-c2csnn2)cc1)N1CC[C@H](O)C1` was -73.4%; that for `Cc1nc(N(C)CCN(C)C)c2cnn(C)c2n1` was 29.2%. In the case of `N#Cc1ccc(N2CCC3(CC2)CC(Oc2cccnc2)CO3)cc1` (stereo unspecified), the INHIBITION is 73.3%. The same measure for `CC(C)c1nnc2n1CCN(C(=O)c1ccc3c(c1)CCC3)C2`: -12.2%; for `Cn1cc(C[C@H]2[C@H](O)CCN2Cc2ccc3c(c2)OCO3)cn1`: 22.9%. On to `Cc1ccc(-c2cc(N)c(=O)n(CC(=O)NC3CCCC3)n2)s1`, for which the INHIBITION is reported as 6.32%. The same measure for `CCCS(=O)(=O)CC(=O)Nc1cc(CC(C)(C)C)n[nH]1`: -45.9%. The value for `CN1CC2(CCCCN2C(=O)c2ccsc2)CC1=O` (stereo unspecified) was 35.8%; that for `Cc1nn(C)c(C)c1C1CCCN1C(=O)c1ccc(N(C)C)nn1` (stereo unspecified) was -71.1%.

For the compound `Cc1cc(C)c(CNC(=O)N2CCCC2c2cccc(F)c2)c(=O)[nH]1` (stereo unspecified), the INHIBITION is listed as 27.8%. In the case of `CSCc1nc(CCNC(=O)C2CCCN(C(C)=O)C2)cs1` (stereo unspecified), the INHIBITION is reported as -90.8%. The same measure for `Nc1cnc(-c2ccc(F)cc2Cl)cn1`: 38.2%; for `CC(C)c1cc(NC2CCCN(C(=O)c3cccs3)C2)ncn1` (stereo unspecified): 80%. Regarding `O=S(=O)(c1cncc(F)c1)N1CCSC2(CCCCC2)C1`, the INHIBITION came to 28.5%. Turning to `Cc1nnsc1CNC(=O)c1ccc2c(c1)nc(N1CCOCC1)n2C`, the INHIBITION came out at -24.6%. The same measure for `COC(=O)CC1C(=O)NCCN1c1nc2c(s1)c(C)nn2C` (stereo unspecified): 51.1%. The value for `COc1ccccc1C(O)CNC(=O)NCc1csc(C)n1` (stereo unspecified) was 13.3%; that for `N#Cc1cccnc1Oc1cc(F)c(CN2CCCC2)c(Cl)c1` was 11.4%; that for `O=C(NC1CC1)c1ccccc1NCc1cn2cccnc2n1` was -17%. The value for `CS(=O)(=O)NCc1cncc2c1CCN(C(=O)N1CCCC1)C2` was 37.2%. With `OCC1CCC2(CC1)CN(Cc1ccsc1)Cc1ccccc1O2` (stereo unspecified), the INHIBITION is given as 51.5%. Consider `CN(C)CCN1CCOCC2(CCCN(C(=O)c3cccn3C)C2)C1` (stereo unspecified), for which the INHIBITION was 47.9%.

Take `COc1cc(N2C[C@H](C(=O)NCC3CC3)[C@@H]3CCO[C@@H]3C2)ncn1`: the INHIBITION stood at -29.3%.

Turning to `Cc1ccc(CN2CCC3(CC2)COCCN3S(C)(=O)=O)o1`, the INHIBITION is given as 11.6%.

As for `CC(=O)Nc1ccc(C(=O)N2CCSCC2c2ccc(C)o2)cc1` (stereo unspecified), the INHIBITION was -14.3%. In the case of `CN1CCN(CCOc2ccc(NC(=O)c3cnc[nH]3)cc2)CC1`, the INHIBITION was 1.04%. The value for `CC(C)(C)NC(=O)c1cnc2n1CCCC2` was -107%; that for `O=C1CNc2ncnc(Nc3cnn(Cc4ccc(F)cc4)c3)c2N1` was 65.8%; that for `Cc1cc(C)n(CC2CCCN2CC(=O)Nc2cc(C(C)C)no2)n1` (stereo unspecified) was -6.44%. With `COC(=O)CCNC(=O)c1cnc(Cc2ccc(F)cc2)s1`, the INHIBITION is 18.3%. The same measure for `COc1cc(CNCCn2cc(C)cn2)c2c(c1)CC(C)O2` (stereo unspecified): 75.2%.

On to `Cc1cc(C(F)(F)F)nc(CNc2cc(C)nc3cc(C)nn23)n1`, for which the INHIBITION was 43.2%.

With `CCN(CC)C(=O)c1cnc(Sc2nccn2C)c(Cl)c1`, the INHIBITION is 48%. The same measure for `OC(COc1ccc(F)cc1)CN1CCC(Cn2cccn2)CC1` (stereo unspecified): 22.9%; for `COc1ccc(CC(C)(O)CNC(=O)c2cccs2)cc1` (stereo unspecified): -18%; for `Cc1ccc(OCCN(C)Cc2nccn2C)c(C)c1`: 55%.

Consider `COc1cc(CN2C[C@H](OC)[C@]3(CCCO3)C2)ccc1F`, for which the INHIBITION worked out at 35.2%.

In the case of `Cc1ccc(-c2csc3c(=O)[nH]c(N4CCCC(C(=O)O)C4)nc23)cc1` (stereo unspecified), the INHIBITION is reported as 32.8%. Regarding `CCn1cnnc1C1CCN(C(=O)c2ccc(Cl)cc2OC)CC1`, the INHIBITION is listed as 25.1%.

For `CN(C)C(=O)CN1C[C@H]2CC[C@@H](C1)N(C(=O)Cc1ccccc1Cl)C2`, the INHIBITION came to 25.1%. The same measure for `Cc1ccc(S(=O)(=O)NCC2COCc3c(C)nnn3C2)cc1F` (stereo unspecified): 24.5%; for `CSc1cc2c(cc1NC(=O)NCC(=O)N(C)C)OCCO2`: 35.9%.

Regarding `CC1CCCN(CC(=O)N2CCC(c3ncc4c(n3)CCNC4)CC2)C1` (stereo unspecified), the INHIBITION is given as 25%. With `CC(C)Cc1noc(CN2CCN(CCO)CC2)n1`, the INHIBITION was 48.9%.

Consider `Cc1cnn(CCNCC(O)COc2ccc(C#N)cc2)c1` (stereo unspecified), for which the INHIBITION is recorded as 26.3%. The value for `c1cnc(NC2COC3(CCN(Cc4ccoc4)CC3)C2)nc1` (stereo unspecified) was 3.25%.
